Source: PMC7862700, “An all-to-all approach to the identification of sequence-specific readers for epigenetic DNA modifications on cytosine”

Key:
Assay in all cases: DAPPL (digital affinity profiling via proximity ligation, sequencing); 10 mM Tris-HCl pH 7.5, 50 mM NaCl, 1 mM DTT, 4% glycerol, room temperature, 30 min; GST-TFs on glutathione beads, 16-mer random dsDNA library, 0.1% formaldehyde crosslink after washing; high values mean tight binding
Conditions in all cases: protein: recombinant; tags: N-terminal GST; dsDNA, one strand shown
ETV2 = target: T1, ETV2 (Homo sapiens, UniProt O00321 1-342)
T1 sequence: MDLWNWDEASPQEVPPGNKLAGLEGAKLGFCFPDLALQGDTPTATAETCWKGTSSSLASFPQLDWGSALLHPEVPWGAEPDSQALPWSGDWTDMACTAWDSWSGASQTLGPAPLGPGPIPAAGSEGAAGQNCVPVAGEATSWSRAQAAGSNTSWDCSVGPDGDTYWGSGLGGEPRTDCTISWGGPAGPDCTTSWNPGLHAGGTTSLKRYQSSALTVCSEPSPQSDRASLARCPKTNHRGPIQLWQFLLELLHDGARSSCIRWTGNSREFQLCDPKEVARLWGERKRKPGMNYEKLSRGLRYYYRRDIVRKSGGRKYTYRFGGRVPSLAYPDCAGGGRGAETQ
Outline: (§1)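 A tag-only sample was pooled with DNA-barcoded human transcription factors that had been expressed in yeast as GST fusions and captured on glutathione beads. The pools were incubated for 30 min at room temperature with 200 nmole of a random double-stranded 16-mer DNA library in Tris/NaCl/DTT/glycerol buffer, then washed, crosslinked with 0.1% formaldehyde, proximity-ligated (BsaI/T4 ligase, 1 h, 37 °C), PCR-amplified and sequenced on an Illumina NextSeq500. Binding signal is each hexamer's read frequency for a factor divided by its frequency for the tag-only sample.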

ELF3 = target: T2, ELF3 (Homo sapiens, UniProt P78545 1-371)
T2 sequence: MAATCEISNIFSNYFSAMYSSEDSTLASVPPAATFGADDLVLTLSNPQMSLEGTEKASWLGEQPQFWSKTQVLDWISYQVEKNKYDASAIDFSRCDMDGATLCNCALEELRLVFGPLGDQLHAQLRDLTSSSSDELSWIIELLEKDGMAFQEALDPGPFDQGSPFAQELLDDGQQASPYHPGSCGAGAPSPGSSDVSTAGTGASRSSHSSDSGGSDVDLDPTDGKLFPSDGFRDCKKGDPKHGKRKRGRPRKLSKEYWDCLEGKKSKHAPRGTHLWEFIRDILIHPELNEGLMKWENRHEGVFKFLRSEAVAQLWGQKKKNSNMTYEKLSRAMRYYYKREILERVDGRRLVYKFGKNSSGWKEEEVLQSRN
Outline: as §1

ETV1 = ETV1 (Homo sapiens, UniProt P50549 1-477)
ETV1, sequence (P50549 whole entry): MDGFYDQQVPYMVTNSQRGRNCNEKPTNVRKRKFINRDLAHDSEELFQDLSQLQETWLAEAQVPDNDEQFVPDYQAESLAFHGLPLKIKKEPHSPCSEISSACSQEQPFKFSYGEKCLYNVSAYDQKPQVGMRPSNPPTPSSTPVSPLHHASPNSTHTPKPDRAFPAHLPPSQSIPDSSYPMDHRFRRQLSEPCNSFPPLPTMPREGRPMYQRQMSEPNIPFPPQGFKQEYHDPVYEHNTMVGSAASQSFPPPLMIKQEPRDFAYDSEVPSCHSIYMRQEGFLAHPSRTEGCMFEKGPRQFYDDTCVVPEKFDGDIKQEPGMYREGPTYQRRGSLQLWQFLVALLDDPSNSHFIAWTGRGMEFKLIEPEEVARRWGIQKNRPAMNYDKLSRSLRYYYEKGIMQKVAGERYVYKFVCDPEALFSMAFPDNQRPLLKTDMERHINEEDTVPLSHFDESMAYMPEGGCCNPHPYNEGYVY
Outline: as §1

ERF = target: T3, ERF (Homo sapiens, UniProt P50548 1-548)
T3 sequence: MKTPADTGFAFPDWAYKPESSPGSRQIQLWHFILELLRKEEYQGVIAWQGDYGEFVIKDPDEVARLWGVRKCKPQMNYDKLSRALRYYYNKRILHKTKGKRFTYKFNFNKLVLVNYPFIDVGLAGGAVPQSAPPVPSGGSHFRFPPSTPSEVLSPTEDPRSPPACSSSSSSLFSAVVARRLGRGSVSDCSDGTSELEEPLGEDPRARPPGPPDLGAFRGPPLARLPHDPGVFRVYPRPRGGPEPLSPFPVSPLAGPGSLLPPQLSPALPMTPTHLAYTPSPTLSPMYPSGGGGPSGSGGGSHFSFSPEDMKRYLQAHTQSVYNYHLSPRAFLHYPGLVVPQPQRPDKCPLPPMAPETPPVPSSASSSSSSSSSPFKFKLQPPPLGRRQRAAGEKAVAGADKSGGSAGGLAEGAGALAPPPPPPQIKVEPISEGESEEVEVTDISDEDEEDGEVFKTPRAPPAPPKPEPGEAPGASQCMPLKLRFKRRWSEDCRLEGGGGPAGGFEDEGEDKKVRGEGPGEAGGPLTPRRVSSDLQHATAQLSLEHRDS
Outline: as §1

ETV3L = target: T4, ETV3L (Homo sapiens, UniProt Q6ZN32 1-361)
T4 sequence: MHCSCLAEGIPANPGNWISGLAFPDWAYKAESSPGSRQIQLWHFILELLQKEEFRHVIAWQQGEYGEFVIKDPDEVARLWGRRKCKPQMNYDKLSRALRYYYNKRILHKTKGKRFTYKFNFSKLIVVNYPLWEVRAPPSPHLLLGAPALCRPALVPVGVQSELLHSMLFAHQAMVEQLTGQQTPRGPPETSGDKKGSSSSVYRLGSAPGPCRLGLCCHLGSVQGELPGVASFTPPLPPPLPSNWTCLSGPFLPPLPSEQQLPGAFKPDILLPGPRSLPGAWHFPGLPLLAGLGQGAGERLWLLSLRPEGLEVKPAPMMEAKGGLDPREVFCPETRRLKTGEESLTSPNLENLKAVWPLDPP
Outline: as §1

ETS2 = target: T5, ETS2 (Homo sapiens, UniProt P15036 1-469)
T5 sequence: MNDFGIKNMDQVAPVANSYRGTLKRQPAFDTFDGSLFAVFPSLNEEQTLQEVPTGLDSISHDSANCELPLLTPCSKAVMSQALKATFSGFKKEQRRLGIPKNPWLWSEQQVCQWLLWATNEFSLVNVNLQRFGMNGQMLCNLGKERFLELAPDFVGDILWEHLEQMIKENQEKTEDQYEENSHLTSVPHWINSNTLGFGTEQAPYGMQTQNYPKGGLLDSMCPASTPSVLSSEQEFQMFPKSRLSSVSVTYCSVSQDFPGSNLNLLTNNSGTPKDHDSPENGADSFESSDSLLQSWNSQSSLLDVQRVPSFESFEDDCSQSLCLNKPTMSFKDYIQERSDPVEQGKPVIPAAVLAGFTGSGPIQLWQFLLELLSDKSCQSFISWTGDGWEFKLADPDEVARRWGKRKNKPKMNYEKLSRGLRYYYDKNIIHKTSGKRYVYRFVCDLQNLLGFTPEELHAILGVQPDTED
Outline: as §1

SPDEF = target: T6, SPDEF (Homo sapiens, UniProt O95238 1-335)
T6 sequence: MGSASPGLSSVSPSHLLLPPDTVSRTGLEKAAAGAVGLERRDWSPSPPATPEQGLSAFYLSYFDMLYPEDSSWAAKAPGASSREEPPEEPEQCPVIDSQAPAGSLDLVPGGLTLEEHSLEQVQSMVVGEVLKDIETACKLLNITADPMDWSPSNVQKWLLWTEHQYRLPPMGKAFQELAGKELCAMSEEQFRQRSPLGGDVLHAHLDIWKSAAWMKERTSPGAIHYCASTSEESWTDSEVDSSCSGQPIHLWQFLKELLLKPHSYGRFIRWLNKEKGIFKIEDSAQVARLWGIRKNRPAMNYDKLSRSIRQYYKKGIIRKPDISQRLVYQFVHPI
Outline: as §1

ETV7 = target: T7, ETV7 (Homo sapiens, UniProt Q9Y603 1-341)
T7 sequence: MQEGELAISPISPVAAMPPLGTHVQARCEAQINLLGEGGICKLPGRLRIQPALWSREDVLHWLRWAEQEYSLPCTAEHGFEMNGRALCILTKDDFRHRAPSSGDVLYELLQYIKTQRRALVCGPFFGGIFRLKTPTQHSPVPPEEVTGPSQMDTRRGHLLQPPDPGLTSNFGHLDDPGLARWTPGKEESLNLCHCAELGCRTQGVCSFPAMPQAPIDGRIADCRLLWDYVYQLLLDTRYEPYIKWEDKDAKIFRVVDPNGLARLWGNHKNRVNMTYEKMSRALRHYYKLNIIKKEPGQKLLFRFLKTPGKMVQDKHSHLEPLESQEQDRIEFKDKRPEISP
Outline: as §1

ETV3 = target: T8, ETV3 (Homo sapiens, UniProt P41162-2 1-143)
T8 sequence: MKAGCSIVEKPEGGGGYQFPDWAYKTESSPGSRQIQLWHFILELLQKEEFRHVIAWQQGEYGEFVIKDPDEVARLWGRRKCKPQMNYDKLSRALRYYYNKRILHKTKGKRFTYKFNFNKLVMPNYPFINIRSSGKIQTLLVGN
Outline: as §1

ETV6 = ETV6 (Homo sapiens, UniProt P41212 1-452)
ETV6, sequence (P41212 whole entry): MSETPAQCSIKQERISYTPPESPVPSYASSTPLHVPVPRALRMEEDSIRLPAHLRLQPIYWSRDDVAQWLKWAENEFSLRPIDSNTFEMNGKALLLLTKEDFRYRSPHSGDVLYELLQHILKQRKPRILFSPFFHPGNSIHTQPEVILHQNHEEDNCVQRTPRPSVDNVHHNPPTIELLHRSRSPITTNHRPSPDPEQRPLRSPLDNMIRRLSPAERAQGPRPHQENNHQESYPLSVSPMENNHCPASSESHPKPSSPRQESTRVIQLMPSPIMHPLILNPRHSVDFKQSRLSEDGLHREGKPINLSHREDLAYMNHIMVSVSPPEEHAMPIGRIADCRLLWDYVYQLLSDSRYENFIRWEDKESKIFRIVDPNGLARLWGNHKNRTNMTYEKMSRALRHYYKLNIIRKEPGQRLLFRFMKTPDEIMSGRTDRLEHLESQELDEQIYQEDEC
Outline: as §1

Question: How did the binding signal (ETV2) turn out when TGCGCC was run?
Answer: 1.18 fold enrichment (6-mer frequency, TF over GST control)

Question: What about the binding signal (ELF3) of the same sequence?
Answer: 1.03 fold enrichment (6-mer frequency, TF over GST control)

Question: What about the binding signal (ETV1) of the same sequence?
Answer: 1.23 fold enrichment (6-mer frequency, TF over GST control)

Question: And the binding signal (ERF)?
Answer: 1.12 fold enrichment (6-mer frequency, TF over GST control)

Question: What about the binding signal (ETV3L) of the same sequence?
Answer: 1.27 fold enrichment (6-mer frequency, TF over GST control)

Question: What about the binding signal (ETS2) of the same sequence?
Answer: 1.14 fold enrichment (6-mer frequency, TF over GST control)

Question: And the binding signal (SPDEF)?
Answer: 1.07 fold enrichment (6-mer frequency, TF over GST control)

Question: What about the binding signal (ETV7) of the same sequence?
Answer: 1.09 fold enrichment (6-mer frequency, TF over GST control)

Question: What about the binding signal (ETV3) of the same sequence?
Answer: 1.15 fold enrichment (6-mer frequency, TF over GST control)

Question: And the binding signal (ETV6)?
Answer: 1.27 fold enrichment (6-mer frequency, TF over GST control)
